Structures are written as SMILES. Records with an inconclusive call do not appear. Values without a mark were called inactive. The source made the active and inactive calls. The call rests on the fitted dose curve; in most records, active means well fitted curve in the direction sought with a large enough effect; inconclusive means small, poorly fitted or top-dose-only effect, or another doubt; inactive means no such curve, though single readings can be large; an effect the other way counts as inactive or inconclusive.

The test system of one assay is MKL-1. Description: qHTS assay to identify novel small-molecules to repurpose for Merkel cell carcinoma treatment (AID 1296009). Further: nearly all actives have a fitted effect of over 60% in size. On activity change, negative = cytotoxicity: on the % scale 0 is the no-effect control and ±100 the full control effect. Particulars: MCC and control cell lines, CellTiter-Glo viability, 72 h; series mostly up to 46 µM. The essentials:
(§1)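 Cell viability measured by CellTiter-Glo following 72 hr compound treatment at 37 degree celsius, with NPC and MIPE libraries tested in 8- and 11-point concentration series.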
(In general: In qHTS, concentration-response curves come from the screen itself.)

Another assay relates to MKL-2. The assay is described as above. To be noted: MCC and control cell lines, CellTiter-Glo viability, 72 h; series mostly up to 46 µM. The essentials:
as §1
In general terms: Cellular ATP, detected with luciferase, serves as a proxy for viable cell number.

The test system of the next assay is UISO. The assay is described as above. Particulars: MCC and control cell lines, CellTiter-Glo viability, 72 h; series mostly up to 46 µM. The essentials: as §1
For the next assay, the system named is WaGa. Described as above. Particulars: MCC and control cell lines, CellTiter-Glo viability, 72 h; series mostly up to 46 µM. An outline of the steps:
as §1

A further assay relates to C33A. Description: Primary qHTS to identify gynecologic anti-cancer compounds using libraries of approved drugs and bioactive compounds (AID 1345084). Further: nearly all actives have a fitted effect of over 55% in size. On activity change, negative = cytotoxicity: on the % scale 0 is the no-effect control and ±100 the full control effect. To be noted: Gynecologic cancer cell panel viability, ATPlite luminescence, 48 h; series mostly up to 57.5 µM. An outline of the steps:
(§2)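 In this quantitative HTS, cell killing is estimated from loss of ATP-dependent luciferase light. Cells see five compound concentrations over a 48 h exposure.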

Another assay relates to CAOV3. The assay is described as above. Particulars: Gynecologic cancer cell panel viability, ATPlite luminescence, 48 h; series mostly up to 57.5 µM. The essentials:
as §2

A further assay has as its system CASKI. Described as above. Particulars: Gynecologic cancer cell panel viability, ATPlite luminescence, 48 h; series mostly up to 57.5 µM. The essentials: as §2
For the next assay, the system named is Es-2. The assay is described as above. To be noted: Gynecologic cancer cell panel viability, ATPlite luminescence, 48 h; series mostly up to 57.5 µM. The essentials:
as §2

For the next assay, the system named is HeLa. The assay is described as above. To be noted: Gynecologic cancer cell panel viability, ATPlite luminescence, 48 h; series mostly up to 57.5 µM. The essentials: as §2
The subject of another assay is Hek293T. The assay is described as above. Particulars: Gynecologic cancer cell panel viability, ATPlite luminescence, 48 h, control line for the selectivity index; series mostly up to 57.5 µM. An outline of the steps: as §2
Another assay has as its system JEG-3. The assay is described as above. Particulars: Gynecologic cancer cell panel viability, ATPlite luminescence, 48 h; series mostly up to 57.5 µM. An outline of the steps: as §2
The next assay has as its system OV90. The description is as above. To be noted: Gynecologic cancer cell panel viability, ATPlite luminescence, 48 h; series mostly up to 57.5 µM. The essentials: as §2
In the next assay the test system is PA-1. The assay is described as above. To be noted: Gynecologic cancer cell panel viability, ATPlite luminescence, 48 h; series mostly up to 57.5 µM. An outline of the steps:
as §2

The next assay concerns SKOV3. The assay is described as above. To be noted: Gynecologic cancer cell panel viability, ATPlite luminescence, 48 h; series mostly up to 57.5 µM. An outline of the steps: as §2
The test system of the next assay is Tov-21-G. The description is as above. Particulars: Gynecologic cancer cell panel viability, ATPlite luminescence, 48 h; series mostly up to 57.5 µM. The essentials:
as §2

For another assay, the system named is Tov112D. Described as above. To be noted: Gynecologic cancer cell panel viability, ATPlite luminescence, 48 h; series mostly up to 57.5 µM. An outline of the steps: as §2
Assay [1] can be described thus: Drug repurposing screens with cells derived from glioblastoma tumor samples (AID 1345199). Further: nearly all actives have a fitted effect of over 40% in size. On activity, negative = cell killing: on the % scale 0 is the no-effect control and ±100 the full control effect. To be noted: GBM patient neurospheres viability, ATP luminescence, 48 h. An outline of the steps:
(§3)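 Primary testing used CD133+ neurospheres from four GBM patients, seven concentrations, 48 h exposure and ATP-based viability; confirmation added three slower-growing patient lines.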

Another assay has as its system astro. The assay is described as above. To be noted: viability, ATP luminescence, 48 h; series mostly up to 45.9 µM. The essentials: as §3
Assay [2] can be described thus: qHTS assay to identify inhibitors of the type 1 interferon - major histocompatibility complex class I in skeletal muscle: Counter screen cell viability and HiBit confirmation (AID 1347412). Further: nearly all actives have a fitted effect of over 60% in size. Particulars: iHSKM muscle cells + IFN-b, HiBiT or CellTiter-Glo, 24 h. The essentials: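 Duplicate plates, pinned identically: one read for HiBiT-tagged endogenous HLA-B luminescence, the other for ATP-content viability via CellTiter Glo. Cells were genome-engineered human myoblasts given 4 ng/ml IFN-b; compounds 12-pt, 1:3 from 46 uM final; 24 hr exposure.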
Potency means the concentration at half of the fitted maximal effect.

As to `Clc1cccc(-c2nnnn2Cc2cccnc2)c1Cl`, the Potency entry with MKL-1, with MKL-2, in the assay on UISO, in the assay with WaGa, in the assay on C33A and in the assay on CAOV3 was “inactive” in each case. Further, the Potency result in the assay on CASKI, in the assay with Es-2, in the assay with HeLa, in the assay with Hek293T, in the assay on JEG-3 and in the assay with OV90 was “inactive” in each case. In addition, the Potency result in the assay on PA-1, in the assay with SKOV3, with Tov-21-G and with Tov112D was “inactive” throughout.
For the compound `COc1ccc(CC2c3cc(OC)c(OC)cc3CC[N+]2(C)CCC(=O)OCCCCCOC(=O)CC[N+]2(C)CCc3cc(OC)c(OC)cc3C2Cc2ccc(OC)c(OC)c2)cc1OC` (configuration not stated), the activity change, negative = cytotoxicity was -7.93% [at 9.22 µM] with MKL-1, -23.6% [at 9.22 µM] with MKL-2, -1.41% [at 9.22 µM] in the assay on UISO and -8.88% [at 9.22 µM] in the assay on WaGa. Further, the activity, negative = cell killing in [1] (at 20 µM (top of the series), tumour line C) was -5.82%; in assay [1] (at 21.2 µM (top of the series), tumour line B) it was -8.61%; in assay [1] (at 21.2 µM (top of the series), tumour line D) it was -8.93%; in assay [1] (at 21.3 µM (top of the series), tumour line A), -14%. Also, the Potency result with astro was “inactive”.
Turning to `C=C1C(=CC=C2CCC[C@]3(C)[C@@H]([C@H](C)C=C[C@H](C)C(C)C)CC[C@@H]23)C[C@@H](O)C[C@@H]1O`, the Potency with MKL-1 was 1.18 µM (active); in the assay with MKL-2 it was 0.332 µM (active); in the assay with UISO, 8.33 µM (active); with WaGa, 0.118 µM (active); with astro, 25.1 µM (active).
As for `COc1ccc2c(OCc3nnc4ccc(-c5ccccc5)nn34)ccnc2c1`, the Potency entry with MKL-1, with MKL-2, in the assay with UISO, with WaGa, with C33A and in the assay with CAOV3 was “inactive” in each case. Further, the Potency result with CASKI, with Es-2, in the assay with HeLa, in the assay on Hek293T, in the assay with JEG-3 and with OV90 was “inactive” throughout. Moreover, the Potency result in the assay on PA-1, with Tov-21-G and in the assay on Tov112D was “inactive” throughout.
For the compound `COc1cccc2c(NCc3ccccc3)nc(-n3c(N)nc4ccccc43)nc12`, the Potency in the assay on MKL-1 was 9.35 µM (active); in the assay with MKL-2 it was 4.69 µM (active); in the assay on UISO it was 6.62 µM (active); in the assay with WaGa it was 9.35 µM (active); with C33A, 28.2 µM (active); in the assay with CASKI, 25.1 µM (active). The Potency is 25.1 µM (active) in the assay with HeLa, 25.1 µM (active) with OV90, 12.5 µM (active) in assay [2] (HiBiT) and 17.6 µM (active) in [2] (Viability).
As for `O=C(O)Cn1nnc(-c2cc(N3CCC(Oc4cc(F)ccc4Br)CC3)no2)n1`, the Potency result in the assay on MKL-1, in the assay on MKL-2, in the assay with UISO, with WaGa, in the assay with C33A and with CASKI was “inactive” throughout. In addition, the Potency entry in the assay on HeLa, in the assay on Hek293T, in the assay with JEG-3, with OV90, in the assay with PA-1 and in the assay on SKOV3 was “inactive” throughout. Further, the Potency entry in the assay on Tov-21-G and in the assay on Tov112D was “inactive” throughout.
For the compound `COc1cccc(Nc2c(C(N)=O)cnc3c(C)cc(S(=O)(=O)c4cccc(C(=O)N(C)C)c4)cc23)c1`, the Potency result with MKL-1, in the assay on MKL-2, in the assay with UISO, in the assay with WaGa, in the assay with C33A and in the assay with CASKI was “inactive” each time. In addition, the Potency entry in the assay with Es-2, in the assay on HeLa, with Hek293T, in the assay on JEG-3, in the assay on OV90 and in the assay with PA-1 was “inactive” throughout. Further, the Potency result in the assay with SKOV3, in the assay with Tov-21-G and in the assay with Tov112D was “inactive” each time.
Take `Nc1ccccc1NC(=O)c1ccc(CNC(=O)OCc2cccnc2)cc1`: the Potency in the assay on MKL-1 was 2.35 µM (active); in the assay on MKL-2, 0.296 µM (active); in the assay with UISO, 2.35 µM (active); with WaGa, 0.296 µM (active); in the assay on C33A, 17.8 µM (active); in the assay with Es-2 it was 11.2 µM (active). Besides, the Potency in the assay on HeLa is 10 µM (active); in the assay with JEG-3, 15.8 µM (active); in the assay on OV90, 0.631 µM (active); with PA-1, 3.16 µM (active); in the assay on Tov-21-G, 8.91 µM (active). The Potency result in the assay with CAOV3 and with CASKI was “inactive” in each case.

The record behind these values is PubChem BioAssay (NCATS).
